Bioassay records as filed in PubChem.
Shown are actives, neighbours in structure and some others; about 4.2% of the full set was active somewhere.
tim10-1 inh = tim10-1 yeast growth inhibition. S. cerevisiae tim10-1 ts strain growth, BacTiter-Glo, 24 h. inhibition, % at 20 µM. hit rate 2.2% among 330,000. AID 463190;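 active = inhibition of at least 40%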;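 also: mutant grown at 25 °C; 0% = DMSO wells with yeast and 100% = wells holding no yeast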
NALP1 yeast inh = inhibitors of NALP1 inflammasome in yeast. S. cerevisiae NALP1/ASC/caspase-1 growth, X-gal OD620, 72 h. inhibition, % at 10 µM. hit rate 0.61% among 280,000; in the data active = inhibition mostly above about 24%, no sharp cut-off; inactive = mostly below about 32%
NALP3 yeast inh = NALP3 inhibition in yeast; inhibition, % at 10 µM; Yeast reconstituted NLRP3/ASC/caspase-1, beta-gal luminescence, 24 h; hit rate 0.39% among 330,000; AID 2825;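 active = inhibition of 50% or more; inactive = inhibition below 50%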;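 also: plate controls were induced DMSO wells for no effect and uninduced yeast grown without galactose for full effect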
tim23-1 inh = growth inhibitors of tim23-1 mutant yeast; AID 463212; S. cerevisiae tim23-1 growth, BacTiter-Glo luminescence, 24 h; hit rate 1.3% among 330,000; inhibition, % at 20 µM;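 active = growth inhibition of the mutant yeast at or above 50%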;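 also: temperature-sensitive mutant grown at 25 °C; plate controls were DMSO-treated mutant yeast for no effect and medium wells lacking yeast for full effect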
V-ATPase pH = alters yeast V-ATPase proton transport | AID 504577 | response, % at 10 µM | S. cerevisiae, pHLuorin cytosolic pH fluorescence | hit rate 0.37% among 350,000; in the data active = response mostly above about 7.3%, no sharp cut-off; inactive = mostly below about 5.4%; also: actives read high
TIM10 inh = inhibits growth of TIM10 yeast strain. S. cerevisiae TIM10 strain growth, BacTiter-Glo luminescence, 24 h. inhibition, % at 10 µM. hit rate 1.4% among 330,000. AID 463195;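 active = inhibition of 40% or more at the single tested concentration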;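 also: wild-type TIM10 isogenic control strain grown at permissive 25 °C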
tim10-1 confirm = confirmation of tim10-1 mutant yeast growth inhibitors. hit rate 56% among 7,400. AID 463213. S. cerevisiae tim10-1 ts strain growth, BacTiter-Glo, 24 h. inhibition, % at 20 µM. shares compounds with tim10-1 inh;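 active = inhibition of yeast growth at or above a set limit in either of two repeat tests at 20 µM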;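 also: tim10-1 mutant grown at permissive 25 °C to find synthetic lethal compounds; 0% = DMSO yeast wells and 100% = medium wells without yeast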
tim10 confirm = TIM10 yeast growth inhibition, confirmed. hit rate 63% among 4,600. S. cerevisiae tim10 strain growth, BacTiter-Glo luminescence, 24 h. shares compounds with TIM10 inh. inhibition, % at 10 µM;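 active = inhibition of yeast growth at or above a set limit in either of two replicates at 10 µM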;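 also: this counterscreen used the strain with wild-type TIM10; 0% = yeast with DMSO and 100% = medium wells lacking yeast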
tim23-1 confirm = confirmation of tim23-1 mutant yeast growth inhibitors. inhibition, % at 20 µM. S. cerevisiae tim23-1 growth, BacTiter-Glo luminescence, 24 h. hit rate 83% among 4,400. shares compounds with tim23-1 inh;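 active = inhibition above about 39% in either of two replicate wells at 20 µM, limit read from the data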;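 also: temperature-sensitive tim23-1 mutant grown at 25 °C; 0% = DMSO wells with yeast and 100% = medium wells without yeast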
V-ATPase pH SP = regulators of yeast V-ATPase proton transport; shares compounds with V-ATPase pH; S. cerevisiae pHLuorin cytosolic pH; response, % at 10 µM; hit rate 2% among 980; in the data active = response above about 24%;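 also: plate controls were vehicle wells for no effect and positive control wells for full effect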
* marks the source's active call; other numbers are inactive results; / = no result shown.

SMILES | tim10-1 inh | NALP1 yeast inh | NALP3 yeast inh | tim23-1 inh | V-ATPase pH | TIM10 inh | tim10-1 confirm | tim23-1 confirm | others
COc1ccccc1NCC(O)Cn1c2ccccc2c2ccccc21 (stereo not drawn) | 52* | 18 | 24 | -23 | -6 | 42* | 29 | / | tim10 confirm=40*
CC(C)N(Cc1ccccc1)CC(O)COc1ccc(S(=O)(=O)N2CCOCC2)cc1Cl (stereo not drawn) | 19 | 17 | -13 | 9 | 4 | 22 | / | /
CCC(=O)NC(c1cc(Cl)c2ccccc2c1O)C(C)C (stereo not drawn) | 21 | / | 11 | 34 | 4 | 17 | / | /
Cc1cccc(NC(=O)c2ccc([N+](=O)[O-])o2)c1C | 62* | 3 | 26 | 50* | 0 | 56* | 61* | 39* | tim10 confirm=42*
CCOc1cc(NC(=O)C(C)C)c(OCC)cc1NC(=O)Nc1ccccc1 | -21 | 16 | 16 | -2 | -7 | 7 | / | /
NNc1nc(-c2ccccc2)c2cc(Cl)ccc2n1 | 54* | -21 | 13 | 63* | -2 | 48* | 32* | 52* | tim10 confirm=24
CCCCN(CC)C(=O)c1oc2ccc(S(=O)(=O)N3CCCC3)cc2c1C | 24 | -1 | 28 | 24 | -1 | 17 | / | /
Cc1c(NC(=O)Nc2ccc3c(c2)OCO3)cccc1[N+](=O)[O-] | 6 | 16 | 16 | 9 | 6 | 6 | / | /
C=CCNC(=O)/C(C#N)=C\c1cc(Cl)c(OCC)c(OC)c1 | 79* | 40 | 34 | 82* | 4 | 67* | 79* | 84* | tim10 confirm=73*
CCNC(=O)CC1SC(=Nc2ccc(C)cc2)NC1=O (stereo not drawn) | 5 | -1 | 3 | 2 | -4 | -3 | / | /
CN(Cc1ccccc1)C(=O)c1ccc([N+](=O)[O-])o1 | 68* | 48* | -1 | 50* | 3 | 75* | 69* | 64* | tim10 confirm=72*
COc1ccc(C(=O)NCCN2CCCC2)cc1[N+](=O)[O-] | -9 | -4 | 15 | -1 | 0 | -5 | / | /
CN(C)c1ccc(/C=N/N=C(N)N)cc1[N+](=O)[O-] | 2 | 22 | 5 | -5 | 1 | -5 | / | /
Cc1ccc(C=C2C(Cl)=C(Cl)C(Cl)=C2Cl)cc1 | 64* | 7 | -7 | 74* | / | 64* | 78* | 53* | tim10 confirm=78*
O=C(N/N=C/c1ccc([N+](=O)[O-])o1)c1ccc2c(c1)OCO2 | 64* | -4 | 20 | 79* | 2 | 64* | 60* | 23 | tim10 confirm=52*
CCc1ccc(OCC(=O)O/N=C(\N)Cc2ccc([N+](=O)[O-])cc2)cc1 | 57* | 18 | 21 | 47 | 1 | 60* | 73* | / | tim10 confirm=41*
Cc1ccc(NC(=O)CS(=O)Cc2nc(-c3ccc(C)cc3)oc2C)cc1 (stereo not drawn) | 40* | 6 | 9 | 20 | 11* | 22 | 14 | / | V-ATPase pH SP=3
CC(C)c1ccc(NC(=O)/C(C#N)=C/c2ccncc2)cc1 | 54* | 4 | 5 | 78* | 13* | 27 | 15 | 55* | V-ATPase pH SP=17
O=C(Nc1ncccn1)c1ccc([N+](=O)[O-])o1 | 0 | 5 | 19 | 5 | 3 | 14 | / | /
CC(=O)N1CCOc2ccc(S(=O)(=O)NCC3CCC(C(=O)Nc4ncccc4C)CC3)cc21 (stereo not drawn) | 19 | 22 | 7 | 12 | -2 | -9 | / | /
COc1ccc(Cl)cc1NC(=O)CN(C)C(=O)c1ccc(-n2cncn2)cc1 | 6 | / | 3 | 12 | 0 | 3 | / | /
OC(COc1ccc(Br)cc1)Cn1ccnc1 (stereo not drawn) | 7 | 0 | 8 | -6 | 0 | 0 | / | /
NC1CCN(c2cccc(Cl)n2)CC1 | -1 | / | 12 | 4 | / | 2 | / | /
O=S1(=O)C=C(Sc2nnc(-c3ccccc3)o2)c2ccccc21 | 94* | 13 | 5 | 57* | 17* | 91* | 92* | 85* | tim10 confirm=91*;V-ATPase pH SP=26*
CN1CCN(/N=C/c2ccc(N(c3ccccc3)c3ccccc3)cc2)CC1 | 50* | 0 | -7 | 76* | -2 | 30 | -35 | 38
SMILES | tim10-1 inh | NALP1 yeast inh | NALP3 yeast inh | tim23-1 inh | V-ATPase pH | TIM10 inh | tim10-1 confirm | tim23-1 confirm | others
CC(OC(=O)Cn1cnc2c1c(=O)n(C)c(=O)n2C)C(=O)NC(C)c1ccc(Cl)cc1Cl (stereo not drawn) | 16 | / | 21 | 8 | -3 | 4 | / | /
CCC(=O)Nc1cccc(-c2csc(-c3ccccc3)n2)c1 | 40* | 34 | 26 | 55* | 0 | 52* | 35* | 60* | tim10 confirm=-5
N/C(=N\OC(=O)c1ccccc1Cl)c1ccccc1 | 52* | 12 | -1 | 57* | 1 | 47* | 55* | 52* | tim10 confirm=43*
COc1ccc(C2OCC(C)(C)CO2)cc1OC | / | / | / | / | 2 | / | / | /
Cc1cccc2nc(-c3cccnc3)c(NCCC(C)C)n12 | 46* | 0 | 1 | 40 | 12* | 23 | 40* | / | V-ATPase pH SP=-1
O=C(c1ccc([N+](=O)[O-])s1)N1CCc2ccccc21 | 12 | 2 | 13 | 0 | -2 | 19 | / | /
COC(=O)C(C)N(c1ccc(C)cc1)S(=O)(=O)c1c(C)[nH]c(=O)[nH]c1=O (stereo not drawn) | -8 | 8 | -5 | -4 | 3 | -6 | / | /
CN1C(=O)/C(=C\C(=O)c2cccs2)c2ccccc21 | 47* | -15 | 20 | 84* | 1 | 85* | 70* | -86 | tim10 confirm=81*
Cc1ccsc1C(=O)N1CCCC(CO)(Cc2ccccc2F)C1 (stereo not drawn) | 22 | 12 | 29 | 34 | 1 | 8 | / | /
CCCCCCCC(=O)N/N=C/c1ccc([N+](=O)[O-])o1 | 55* | 41 | 28 | 43 | -3 | 49* | 56* | / | tim10 confirm=26
N#C/C(=C\c1cc(Cl)cc(Cl)c1O)C(=O)NC1CCCCC1 | 49* | -11 | 6 | 54* | 15* | 38 | 29 | 58* | V-ATPase pH SP=1
CCOc1ccccc1Nc1nc(-c2sc(C)nc2C)cs1 | 47* | 1 | -6 | 28 | 8.3* | 31 | 24 | / | V-ATPase pH SP=-1
COC(=O)CSc1nnc([C@H](Cc2ccccc2)NC(=O)OC(C)(C)C)o1 | 16 | 8 | 12 | 19 | 4 | -5 | / | /
CC(C)(C)c1nn(-c2ccccc2)c2[nH]c(=O)c(CNc3ccc4c(c3)OCCO4)cc12 | 68* | -1 | 33 | 83* | -2 | 56* | 65* | 83* | tim10 confirm=44*
CC1CCN(C2=C(NS(=O)(=O)c3ccc(Br)cc3)C(=O)c3ccccc3C2=O)CC1 | 21 | -7 | -1 | 41 | -1 | 26 | / | /
